# Bioassay records: PubChem, National Center for Advancing Translational Sciences (NCATS)
# HCV inhibitor: qHTS Assay for Inhibitors of Hepatitis C Virus (HCV); Huh7.5.1 HCVcc-Cre infection, luciferase reporter, 44 h; Potency, µM (series often up to 41.8 µM), for the others: at the highest dose activity change, negative = inhibition, actives largely listed as inhibitors; actives 3.4% (n = 340,000); AID 651820, 2012; active = well fitted inhibition curve with a large enough effect; inconclusive = small, poorly fitted or top-dose-only effect, or another doubt; inactive = no such curve, though single readings can be large or run the other way
#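 Cells seeded at 1,000/well and cultured 4 h, then compounds added followed by HCVcc-Cre virus (~0.5 moi). After 44 h further culture, luciferase substrate was added, plates held 15 min at room temperature, and luminescence read for 15 sec.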
# VACV Venus inh: qHTS for Stage-Specific Inhibitors of Vaccinia Orthopoxvirus: Venus Reporter Primary qHTS; Potency, µM (highest dose often 36.5 µM), inactives show at the top dose activity change, negative = inhibition, most hits filed as inhibitors; actives 0.46% (n = 330,000); Vaccinia virus Venus reporter expression, fluorescence; calls by dose curve; tested in A549 cells; note: nearly all actives have a fitted effect of over 30% in size
# Vaccinia mCherry: qHTS for Stage-Specific Inhibitors of Vaccinia Orthopoxvirus: mCherry Reporter Primary qHTS | Vaccinia virus mCherry reporter infection, fluorescence | Potency, µM (doses to about 36.5 µM), without a hit: at the top dose activity change, negative = inhibition, usual class: inhibitors | actives 0.63% (n = 310,000) | AID 720579, 2013; calls by dose curve; tested in A549 cells; note: nearly all actives have a fitted effect of over 35% in size
# Numbers without * were called inactive; i = inactive; ? = inconclusive; . = no result given; ! = a repeat was not active; [ ] = remark or other dose. Only some compounds are listed: those with a hit (about 3.3% of all), similar ones and a draw of the others. % is set by controls: 0 for no effect and ±100 for the full control effect; potency is the fitted concentration of half-maximal effect.
SMILES,HCV inhibitor,VACV Venus inh,Vaccinia mCherry
O=S(=O)(NCCc1csc2nc(-c3ccccc3)nn12)c1cc(F)ccc1F,.,-7.7%,-0.6%
COc1ccc(OC)c(NC(=O)c2cc(-c3cc(Cl)ccc3O)n[nH]2)c1,7.08µM*,.,.
CCOC(=O)c1cnc2ccc(OCC)cc2c1NCc1ccccc1OC,7.08µM*,-3.6%,-15.2%
COc1ccc(C(=O)Nc2nc(C)c(C)s2)cc1OC,-13.3%,-2.6%,.
O=C(Nc1ccc(CN2CCOCC2)cc1)c1ccco1,1.0%,2.0%,-7.0%
Cc1ccccc1C(=O)NC(CC(C)C)C(=O)N1CCN(c2ccccc2)CC1 (stereo not drawn),-3.0%,0.0%,-3.5%
Clc1ccc(Nc2nc(-c3ccncc3)cs2)cc1,?,-20.4%,?
Cc1[nH]c2ccccc2c1C(=O)C(C)Sc1nc2ccccc2c(=O)n1Cc1cccnc1 (stereo not drawn),.,-14.7%,11.5%
Cc1ccc(-n2nc3ccc(NC(=O)c4ccc5c(c4)OCO5)cc3n2)cc1,-3.0%,.,.
Cc1ccc(CNc2nc(CN3CCCCC3c3cccnc3)nc3ccccc23)o1 (stereo not drawn),.,-15.9%,-0.2%
Cc1cc(OCC(=O)Nc2ccc(C(=O)OC3CCCCC3)cc2)ccc1Cl,.,-17.7%,-13.2%
CC(=O)Nc1ccc(NC(=O)c2ccccc2-n2cnnn2)cc1,9.5%,13.1%,-8.3%
O=C(CNC(=O)c1ccncc1)N/N=C/c1cc(Br)ccc1O,13.5%,0.4%,-7.3%
N=c1n(CCN2CCCC2)c2ccccc2n1CC(O)c1ccc(Cl)c(Cl)c1 (stereo not drawn),11.2µM*,.,.
CC(NS(=O)(=O)OCC(Cl)(Cl)Cl)c1ccc(C(C)(C)C)cc1 (stereo not drawn),?,20µM*,11.2µM*
CCOCCOC(=O)c1[nH]c2c(c1C)C(=O)CC(c1ccccc1)C2 (stereo not drawn),?,?,-15.3%
COc1ccc2c(C)nc(Nc3nc(-c4ccccc4)cc(=O)[nH]3)nc2c1,5.62µM*,3.98µM*,?
Cc1ccc(OCc2cc(C(=O)N(C)Cc3cnn(-c4ccccc4C)c3)no2)cn1,11.2µM*,-20.6%,-19.0%
Cc1ccccc1-c1nnc(SCC(=O)NC2CCCCC2)o1,5.0%,-20.7%,.
Cc1ccc(NC(=O)C2CCCN(S(=O)(=O)c3ccc(C)cc3)C2)cc1 (stereo not drawn),.,-8.7%,-5.0%
CS(=O)(=O)c1ccc(C2=C(c3ccccc3)C(=O)OC2)cc1,7.08µM*,-11.9%,-1.6%
CCN(CC)c1cc(C)c2cc(NC(=O)c3ccccc3OC)ccc2n1,10µM*,?,-18.5%
COc1ccc(-c2oc3ncnc(NCCN4CCOCC4)c3c2-c2ccc(OC)cc2)cc1,?,-9.7%,-0.1%
O=[N+]([O-])c1ccc(N2CCOCC2)cc1O,-3.3%,-25.4%,-19.3%
CCCCNC(=O)CSc1nc2ccccc2c(=O)n1CC1COc2ccccc2O1 (stereo not drawn),2.82µM*,.,.
SMILES,HCV inhibitor,VACV Venus inh,Vaccinia mCherry
CCn1c2ccccc2c2cc(NC(=O)c3cccc([N+](=O)[O-])c3)ccc21,2.24µM*,-28.8%,-22.4%
COC(=O)c1[nH]c2c(c1C)C(=O)CC(c1ccc(OC)c(OC)c1)C2 (stereo not drawn),-29.0%,.,.
CN(C)c1ccc(/C=C/c2cc[n+]([O-])c3ccccc23)cc1,.,-6.8%,31.9%
CC1CCN(CCCCOc2ccc(Br)cc2)CC1,11.2µM*,-11.3%,-21.0%
COc1cc2nc(N(C)C)c(CNCc3cccc4ccccc34)cc2c(OC)c1OC,.,-3.8%,i
CCN(CC)c1cc(C)c2cc(NC(=O)c3ccc(OC)c(OC)c3)ccc2n1,.,-0.2%,5.5%
NC(=S)N=Nc1c(O)[nH]c2ccccc12,18.9%,?,12.6µM*
O=C(C1CCC(Cn2c(=O)[nH]c3ccccc3c2=O)CC1)N1CCN(c2ccccc2)CC1 (stereo not drawn),-11.3%[8.37 µM],-18.7%,-19.1%
Cc1ccc(S(=O)(=O)N2CCOCC2)cc1C(=O)Nc1ccncc1,6.3%,.,.
CC(=O)c1sc(NC(=O)c2ccco2)nc1-c1ccccc1,10.2%,-16.8%,?
CCOc1ccc(C(=O)Nc2ccc3c(c2)OCCO3)cc1[N+](=O)[O-],?,-6.6%,-5.6%
O=C(NCc1cccc(Cl)c1)C1CCN(C(=O)c2sccc2-n2cccc2)CC1,.,-0.7%,-5.3%
O=C1C(Nc2ccccc2)=CC(=O)c2ncccc21,.,-22.8%[60.7 µM],-7.3%[60.7 µM]
CCN1CCN(c2ccc(S(=O)(=O)N3CCOCC3)cc2NC(=O)/C=C/c2ccc(OC)cc2OC)CC1,7.5%,-21.0%,-11.2%
O=C(Nc1ccc(Br)c2cccnc12)c1cccc2ccccc12,.,-11.4%,-6.3%
CN(C)CC(C)(O)c1ccc2c(c1)CN(Cc1cnn(-c3ccccc3)c1)CCO2 (stereo not drawn),.,12.5%,-13.3%
CCn1ccnc1CN1CCCC(C(=O)c2ccc3cc(OC)ccc3c2)C1 (stereo not drawn),10µM*,-12.0%,-23.8%
COc1ccc(N2CCN(C(=O)C3CCC(Cn4c(=S)[nH]c5ccccc5c4=O)CC3)CC2)cc1 (stereo not drawn),1µM*,.,.
CCCCN=C[C@]12CCC(O)CC1(O)CCC1[C@@H]2CC[C@]2(C)[C@H](C3C=CC(=O)O3)CCC12O (stereo partly drawn),4.47µM*,0.316µM*,0.316µM*
COc1ccc2cc3cc(C(=O)NCc4ccc5c(c4)OCO5)oc3nc2c1,-7.3%,-12.3%,-20.6%
c1ccc(C2Nc3ccccc3-c3nc4ccccc4n32)cc1 (stereo not drawn),-26.5%,.,.
COc1ccccc1-c1noc(CSc2nc3ccc(C)cc3[nH]2)n1,.,-28.2%,?
Cc1[nH]c2ccccc2c1C1(O)C(=O)N(Cc2ccccc2)c2ccc(Br)cc21 (stereo not drawn),.,-5.4%,1.0%
CCc1cc(=O)oc2c3c(cc(OCC(=O)Nc4cccnc4)c12)OC(C)(C)CC3,10µM*,-15.0%,-5.4%
CCc1ccc(-n2nc3ccc(NC(=O)c4ccc5c(c4)OCO5)cc3n2)cc1,-17.4%,.,.
CCN(CC(=O)NCc1ccc(Cl)cc1)C(=O)CSc1ccc(F)cc1,?,-23.6%,-24.7%
COc1ccc2[nH]c3c(N4CCC(O)(c5cccc(C(F)(F)F)c5)CC4)ncnc3c2c1,6.31µM*,?,i
COc1ccc(N2CCN(C(=O)CCC(=O)N3CCOc4ccc(Cl)cc43)CC2)cc1,?,?,14.1µM*
